Screening results deposited in PubChem by National Center for Advancing Translational Sciences (NCATS).
HCMV inh: inhibitors of human cytomegalovirus. 410,000 tested, 4.5% active. activity change, negative = inhibition, % at 57.5 µM. HFF cells, HCMV-luciferase reporter, 72 h; hits give low values; in the data active = activity change below about -60%; inconclusive = no clear call, values can overlap the other calls; inactive = above about -39%; note: % is set by controls: 0 for no effect and ±100 for the full control effect
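Steps: HFFs plated, 16 h 37C; compounds added; HCMV-luciferase added to MOI 1 PFU/cell; 72 h 37C; OneGlo reagent, 5 min room temperature; luminescence read, normalized to controls.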
Cycloheximide cs: affects cycloheximide protein synthesis inhibition readout, counter-screen. cell reporter, cycloheximide protein synthesis inhibition counterscreen. max response, %. 300,000 tested, 12% active. AID 2314; in the data active = max response mostly above about 13%, no sharp cut-off; inactive = mostly below about 14%; note: read at 38.3 µM for the half of the compounds with a filed dose; 0% is about no effect
Pf growth 96h: P. falciparum growth inhibition at 96 hours; P. falciparum luciferase reporter growth, 96 h; Potency, µM (highest dose often 28.7 µM), for the others: at the top dose activity change, negative = inhibition, actives largely listed as inhibitors; 320,000 tested, 6.9% active; AID 504834; note: potency is the fitted concentration of half-maximal effect; % is set by controls: 0 for no effect and ±100 for the full control effect
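Luminescence readout: decreased luciferase signal marks inhibited growth of reporter-expressing P. falciparum in infected red cells (2% hematocrit, 0.05% parasitemia final), exposed to compound two generations (96 h, 37 C, 5% CO2).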
Shiga toxin inh: inhibitors of Shiga toxin in Vero cells; Vero cells, Shiga toxin protein synthesis inhibition reporter; AID 2315; inhibition, % at 38.7 µM; 290,000 tested, 9.2% active; in the data active = inhibition mostly above about 28%, no sharp cut-off; inactive = mostly below about 43%; note: 0% is about no effect
Pf growth 48h: P. falciparum growth inhibition at 48 hours (one generation). P. falciparum luciferase growth in erythrocytes, 48 h. 310,000 tested, 5.9% active. Potency, µM (series often up to 28.7 µM), inactives show at the highest dose activity change, negative = inhibition, most hits filed as inhibitors; note: potency is the fitted concentration of half-maximal effect; % is set by controls: 0 for no effect and ±100 for the full control effect
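Erythrocytes infected with P. falciparum carrying an integrated firefly luciferase reporter (2% hematocrit, 0.1% parasitemia final) were exposed to compounds in RPMI 1640 with 0.5% Albumax at 37 C, 5% CO2. Growth inhibition was scored as reduced luminescence.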
Numbers without * were called inactive; i = inactive; ? = inconclusive; . = no result given. Only some compounds are listed: those with a hit (about 20% of all), similar ones and a draw of the others. Unless noted, calls come from the whole dose curve; as a rule, active = well fitted inhibition curve with a large enough effect; inconclusive = small, poorly fitted or top-dose-only effect, or another doubt; inactive = no such curve, though single readings can be large or run the other way.

SMILES	HCMV inh	Cycloheximide cs	Pf growth 96h	Shiga toxin inh	Pf growth 48h
CCN(CC)CCOC(=O)c1ccc(NC(=O)c2nn(-c3ccc(C)cc3)c(=O)c3c2c2ccccc2n3C)cc1	-100*	.	.	.	.
CC(=O)c1ccc(OCc2cc(C(=O)NC3CCCCC3)no2)cc1	12	31*	0%	76*	41%
Cc1ccc(C=NNc2ccc([N+](=O)[O-])cn2)cc1	-38	.	.	.	.
CCn1cc(C(=O)NCc2ccccc2Cl)c(=O)c2cc(S(=O)(=O)N3CCCCCC3)ccc21	30	.	.	.	.
O=C(O)c1ccc(COc2ccc3c(c2)CCC3)cc1	92	25*	152%	54*	101%
Cc1ccc(NC(=O)c2ccc(COc3ccc4c(c3)CCC4)cc2)c(C)c1	-6	17*	?	25	2%
Cc1ccc(S(=O)(=O)NCC(c2ccc(N(C)C)cc2)N2CCc3ccccc32)cc1 (centres undefined)	4	.	.	.	.
CN(C(=O)CSc1nnc(-c2ccc(Cl)cc2)n1C)C1CCS(=O)(=O)C1 (centres undefined)	-8	.	.	.	.
COc1ccc2c(c1)C(c1ccccc1C)CC(=O)O2 (centres undefined)	.	-2	.	i	.
O=C(Nc1ccc(F)cc1)c1nsc(Cl)c1Cl	94	29*	i	68*	?
CCCCCn1c(NCc2ccccc2OC)nc2ccccc21	-34	.	.	.	.
CCN(CC)S(=O)(=O)c1ccc(C(=O)Nn2cnnc2)cc1	-34	-5	29%	-5	35%
Cc1ccc(-c2nnc(-c3ccccc3)o2)cc1	108	49*	?	49*	477%
N/C(=N/OC(=O)c1ccccc1Cl)c1ncc([N+](=O)[O-])s1	36	35*	?	68*	?
COC(=O)c1c(C)[nH]c(C(=O)CC#N)c1C	-3	5	41%	-10	?
Cc1ccc(C(=O)COC(=O)CN2C(=O)C3C4C=CC(C4)C3C2=O)cc1C (centres undefined)	-14	-2	35%	15	62%
CC1SC(c2ccccc2Cl)NC1=O (centres undefined)	-17	-1	12µM*	-17	.
COc1ccccc1NC(=O)CCc1nc2sc3c(c2c(=O)[nH]1)CCCC3	-4	.	?	.	?
CN1CCN(C(=O)CSc2ccc(C(F)(F)F)cc2[N+](=O)[O-])CC1	-40	-2	18%	-11	15%
Cc1nn(C)c(C(=O)Nc2ccc(Cn3cccn3)cc2)c1[N+](=O)[O-]	-24	-2	.	-10	7%
CC(=O)Nc1cccc(N/C=C(\C=O)c2nc3ccccc3o2)c1	-5	29*	-3%	36*	22%
O=C(c1cccs1)N1CCOCC1	6	-1	21%	16	0%
C=C(C)c1cccc(C(C)(C)NC(=O)N2CCC(C(N)=O)CC2)c1	-29	1	-9%	-9	5%
CC1=C(C(=O)OC(C)C)C(C)C(C(=O)OC(C)C)=C(C)N1	-21	-3	.	27	?
CC(C)(C)c1ccc(OCCSc2nc(-c3cccs3)nc3cc(=O)[nH]n23)cc1	-1	.	.	.	.
SMILES	HCMV inh	Cycloheximide cs	Pf growth 96h	Shiga toxin inh	Pf growth 48h
O=C(Nc1ccc2c(c1)OCO2)c1ccc(NC2CC2)c([N+](=O)[O-])c1	-32	26*	12%	102*	10%
Cc1cccc(C(=O)Nc2c(C(=O)NCc3ccc(Cl)cc3)sc3nc(C)cc(C)c23)c1	-75*	.	.	.	.
COc1ccc(NC(=S)N/N=C/c2cccn2Cc2ccc(F)cc2)cc1	5	11	-2%	46*	?
O=C(c1cc(S(=O)(=O)N2CCN(c3ccccc3)CC2)ccc1Cl)N1CCCC(C(F)(F)F)C1 (centres undefined)	-82*	.	?	.	?
COc1ccc(C(=O)Nc2ccc3c(c2)nc(CN2CCCC2)n3C)cc1	6	6	8%	-5	8%
Cc1n[nH]c(C)c1S(=O)(=O)N(CC(=O)Nc1ccc(C(F)(F)F)cc1)c1ccc(C(C)C)cc1	-96*	.	.	.	.
COc1ccc(CCNC(=O)CN(c2ccccc2)S(=O)(=O)N(C)C)cc1	-7	.	.	.	.
O=C(O)c1nc(-c2ccccc2)n(-c2cccc(C(F)(F)F)c2)n1	20	9	?	39	0%
CCOC(=O)c1ccc(NC(=O)C2CC2)cc1	11	22*	?	72*	64%
Brc1cc2c(cc1-c1nc3ccccc3s1)OCO2	15	33*	41%	65*	34%
CCCN(CC(=O)Nc1cc(Cl)cc(Cl)c1)CC(=O)Nc1ccc(F)c(F)c1F	-87*	0	9.3µM*	-8	?
Cc1ccccc1NC(=S)Nn1cnnc1	21	-4	3%	-27	13%
CN(C)c1cccc(C(=O)N[C@H]2CC[C@@]34CCCN3C(=O)CCC[C@H]4[C@H]2Cc2ccccc2)c1	-12	.	.	.	.
CC(=O)Nc1ccc(NC(=O)COC(=O)Cc2cccs2)cc1	-22	-3	-6%	-14	.
O=C(Cc1coc2ccc3ccccc3c12)Nc1nnc(C2CC2)s1	-77*	-6	?	-29	3%
O=C(CCc1nnc(CCCCc2ccccc2)o1)N(CCO)Cc1ccccc1	87	-2	?	1	-9%
CCOc1ccc(N(CC(=O)Nc2cccnc2)S(=O)(=O)c2ccc(C)cc2)cc1	-29	.	2%	.	13µM*
CCOC(=O)c1c(C)oc2cc(Br)c(OC(=O)N3CCOCC3)cc12	-2	14	?	-13	-17%
O=C(N/N=C/c1c(O)n(Cc2ccco2)c(=O)[nH]c1=O)c1ccccc1O	-7	22*	11%	73*	2%
Cc1c(C(=O)N/N=C/c2cccnc2)sc(N)c1C#N	-14	12*	?	26	?
COc1ccc(NC(=S)N2CCC(C(=O)c3ccc(OC)cc3)CC2)cc1	-12	0	-1%	3	0%
Cc1ccc(S(=O)(=O)NCc2ccc(C(=O)N3CCc4ccccc4C3)cc2)cc1	?	-2	6.6µM*	8	?
C=CCC1(CC=C)CCCN1C(=O)c1cc(COc2cncc(Cl)c2)on1	5	36*	?	35*	?
COc1ccc(NC(=S)N(CCCN2CCCC2)Cc2cccn2Cc2ccc(Cl)cc2)cc1Cl	-79*	-4	83%	-20	?
C[C@@H]1CN([C@@H](C)CO)C(=O)c2cc(C#Cc3cccc(F)c3)cnc2O[C@@H]1CN(C)CC1CCOCC1	-11	.	.	.	.
SMILES	HCMV inh	Cycloheximide cs	Pf growth 96h	Shiga toxin inh	Pf growth 48h
CCn1cc(C(=O)N[C@@H](CCSC)C(=O)NCCCO)c(=O)c2cc3c(cc21)OCO3	11	-3	?	-6	?
COCCCNC(=S)Nc1ccc(C)cc1	4	0	14%	4	11%
CCCC(=O)N1CC(=O)Nc2ccc(C)cc2C1c1ccccc1 (centres undefined)	-15	6	7.4µM*	26	-30%
COc1cccc(C(=O)Nc2ccccc2N2CCN(C(=O)c3ccccc3)CC2)c1	-6	.	.	.	.
COc1ccccc1C(O)(C(=O)NNc1ccccc1C)c1ccccc1OC	-26	4	6.6µM*	-5	?
Cc1ccc(NC(=O)NCc2ccc3c(c2)OCO3)cc1	47	16*	23%	27	.
